Reference: PubChem BioAssay (NCATS)
Inconclusive results are not listed. Activity calls are given as the source filed them. Calls come from the whole dose curve; as a rule, active = well fitted curve in the direction sought with a large enough effect; inconclusive = small, poorly fitted or top-dose-only effect, or another doubt; inactive = no such curve, though single readings can be large; an effect the other way counts as inactive or inconclusive.

Key:
[1] = tested on: Zika virus NS2B-NS3 protease (unlinked complex); assay: Primary screen GU Rhodamine qHTS for Zika virus inhibitors: Unlinked NS2B-NS3 protease assay (AID 1347159); note: % is set by controls: 0 for no effect and ±100 for the full control effect; nearly all actives have a fitted effect of over 60% in size
Procedure, shortened: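 Percent inhibition derives from the 15-min fluorescence change (ex 480, em 540 nm), normalized to no-enzyme and no-inhibitor wells. Reactions contained 25 nM NS2B-NS3 complex and 1.5 microM substrate in 10 mM Tris-HCl pH 8.0.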

[2] = tested on: Zika virus NS2B-NS3 protease (linked construct); assay: Primary screen NINDS Rhodamine qHTS for Zika virus inhibitors (AID 1347160); note: % is set by controls: 0 for no effect and ±100 for the full control effect; nearly all actives have a fitted effect of over 55% in size
Procedure, shortened: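 In 10 mM Tris-HCl pH 8.0 containing 0.01% Tween 20, linked NS2B-NS3 protease (25 nM final) is exposed to test compounds for 15 min. Cleavage of 1.5 microM Rhodamine110 substrate is tracked by fluorescence over 15 min.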

[3] = target: Calcium and integrin-binding protein 1 (Homo sapiens) (UniProt Q99828); assay: Primary qHTS for Identification of Calcium Integrin Binding Protein 1 (CIB1) Competitor (AID 1508620);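 note: GST tagged CIB1 binding a fluorescein labelled alphaIIb integrin peptide tracer; top concentration of the series differs between compounds; % is set by controls: 0 for no effect and ±100 for the full control effect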
Procedure, shortened: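 Fluorescence polarization competition: CIB1-GST (1 uM final) preincubated with compound 15 min at room temperature, then FITC-labeled alphaIIb peptide (100 nM final) added for another 15 min. Polarization read at Ex 480/Em 540.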

[4] = target: Glutathione peroxidase 1 (Homo sapiens) (UniProt P07203); assay: Primary qHTS Assay for Inhibitors of Recombinant Selenoprotein Glutathione Peroxidase 1 (GPX1) (AID 1845191); note: nearly all actives have a fitted effect of over 65% in size; for activity, negative = inhibition: % is set by controls: 0 for no effect and ±100 for the full control effect
Procedure, shortened: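 Recombinant GPX1 (10 nM final) was preincubated with compound for 30 min at room temperature, then reacted with 1 mM GSH, 0.5 mM CHP, 0.5 mM NADPH and 100 nM glutathione reductase; NADPH fluorescence (340/450 nm) was read at 0 and 15 min.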

[5] = target: Phospholipid hydroperoxide glutathione peroxidase GPX4 (Homo sapiens) (UniProt P36969); assay: Primary qHTS Assay for Inhibitors of Recombinant Selenoprotein Glutathione Peroxidase 4 (GPX4) (AID 1845192); note: nearly all actives have a fitted effect of over 65% in size; for activity change, negative = inhibition: % is set by controls: 0 for no effect and ±100 for the full control effect
Procedure, shortened: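 GR-coupled readout: 100 nM GR, 1 mM GSH, 0.5 mM NADPH; NADPH fluorescence (ex 340/em 450 nm) read at t=0 and after 15 min RT. GPX4 200 nM, preincubated 30 min with compound; substrate 0.5 mM CHP.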

[6] = target: Luciferin 4-monooxygenase (Photinus pyralis) (UniProt P08659); assay: Primary firefly luciferase (FLuc) qHTS assay for identification of artifact compounds. (AID 1845220); settings: outcome: dose series up to 54.1 µM unless noted; note: nearly all actives have a fitted effect of over 60% in size;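 for activity change, negative = inhibition: plate controls were DMSO vehicle for no effect and no enzyme for full effect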
Procedure, shortened: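 In this counter-screen for luciferase artifacts, test compounds met substrate (10 uM each luciferin and ATP) before 10 nM enzyme started the reaction. Light output was measured 5 min later.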

[7] = Primary fluorescence-based thiol-reactive (MSTI) qHTS assay for identification of artifact compounds. (AID 1845221);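 note: thiol-reactive compounds lower the probe fluorescence signal; nearly all actives have a fitted effect of over 65% in size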
Procedure, shortened: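 MSTI probe at 4 uM final in 2% DMSO/PBS pH 7.4; compounds, 1 h at room temperature in dark. Fluorescence Ex/Em 525/598 nm, normalised to Acetyl-MSTI and MSTI, fitted to 4-parameter Hill.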

[8] = tested on: Nanoluciferase (engineered Oplophorus gracilirostris luciferase); assay: Primary Nanoluciferase (NLuc) qHTS assay for identification of artifact compounds. (AID 1845222);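 note: NLuc secreted into diluted conditioned medium of S16 cells; 0% = DMSO and -100% = no enzyme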
Procedure, shortened: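 Using secreted nanoluciferase in S16 culture medium (0.22 um filtered, 1:55 dilution), compounds were preincubated 15 min at RT. Signal was generated with Nano-Glo reagent (1:100) over 5 min.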

[9] = Primary redox qHTS assay for identification of artifact compounds. (AID 1845223);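 note: 0% = DMSO and 100% = reference compound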
Procedure, shortened: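 Amplex Red (25 uM) and HRP (250 mU/mL) in HBSS, with compounds for 15 min, then 250 uM DTT for 30 min, room temperature, dark. Fluorescence 525/598 nm read; normalized to DMSO and 10 uM DA3003; Hill fit.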

[10] = tested on: HaCat; assay: Cytotoxic Profiling of Annotated Libraries Using Quantitative High-Throughput Screening (AID 1296008); settings: Five cell lines viability, CellTiter-Glo ATP luminescence, 48-72 h; max response: active compounds read low; note: nearly all actives have a fitted effect of over 60% in size; note: potency is the fitted concentration of half-maximal effect; for max response: % is set by controls: 0 for no effect and ±100 for the full control effect
Procedure, shortened: (§1)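 Compounds were pin-transferred onto cells and incubated 48 or 72 hr at 37 degree Celsius, 95% humidity. CellTiter-Glo was added, plates sat 10 min at room temperature, then ATP-coupled luminescence was imaged as the viability read-out.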

[11] = tested on: NIH3T3; assay: as above; settings: Five cell lines viability, CellTiter-Glo ATP luminescence, 48-72 h; max response: active compounds read low
Procedure, shortened: as §1

[12] = tested on: C33A; assay: Primary qHTS to identify gynecologic anti-cancer compounds using libraries of approved drugs and bioactive compounds (AID 1345084); settings: Gynecologic cancer cell panel viability, ATPlite luminescence, 48 h; series mostly up to 57.5 µM; note: nearly all actives have a fitted effect of over 55% in size; note: potency is the fitted concentration of half-maximal effect
Procedure, shortened: (§2)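 Cells, 1,000 per well, plated 16 h, then exposed 48 h at 37 C to compounds. Viability by ATPlite luminescence after 15 min at room temperature.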

[13] = tested on: CASKI; assay: as above; settings: Gynecologic cancer cell panel viability, ATPlite luminescence, 48 h; series mostly up to 57.5 µM
Procedure, shortened: as §2

[14] = tested on: Es-2; assay: as above; settings: Gynecologic cancer cell panel viability, ATPlite luminescence, 48 h; series mostly up to 57.5 µM
Procedure, shortened: as §2

[15] = tested on: Hek293T; assay: as above; settings: Gynecologic cancer cell panel viability, ATPlite luminescence, 48 h, control line for the selectivity index; series mostly up to 57.5 µM
Procedure, shortened: as §2

[16] = tested on: JEG-3; assay: as above; settings: Gynecologic cancer cell panel viability, ATPlite luminescence, 48 h; series mostly up to 57.5 µM
Procedure, shortened: as §2

[17] = tested on: OV90; assay: as above; settings: Gynecologic cancer cell panel viability, ATPlite luminescence, 48 h; series mostly up to 57.5 µM
Procedure, shortened: as §2

[18] = tested on: PA-1; assay: as above; settings: Gynecologic cancer cell panel viability, ATPlite luminescence, 48 h; series mostly up to 57.5 µM
Procedure, shortened: as §2

[19] = tested on: Tov-21-G; assay: as above; settings: Gynecologic cancer cell panel viability, ATPlite luminescence, 48 h; series mostly up to 57.5 µM
Procedure, shortened: as §2

[20] = tested on: Tov112D; assay: as above; settings: Gynecologic cancer cell panel viability, ATPlite luminescence, 48 h; series mostly up to 57.5 µM
Procedure, shortened: as §2

Chain of Calcium and integrin-binding protein 1 (Homo sapiens) (Q99828 whole entry, looked up): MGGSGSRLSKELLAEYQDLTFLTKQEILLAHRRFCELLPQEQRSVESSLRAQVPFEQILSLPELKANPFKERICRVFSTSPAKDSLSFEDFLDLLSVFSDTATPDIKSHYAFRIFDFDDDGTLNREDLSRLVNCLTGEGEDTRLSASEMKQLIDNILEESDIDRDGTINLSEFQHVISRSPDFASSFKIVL
Chain of Phospholipid hydroperoxide glutathione peroxidase GPX4 (Homo sapiens) (P36969 whole entry, looked up): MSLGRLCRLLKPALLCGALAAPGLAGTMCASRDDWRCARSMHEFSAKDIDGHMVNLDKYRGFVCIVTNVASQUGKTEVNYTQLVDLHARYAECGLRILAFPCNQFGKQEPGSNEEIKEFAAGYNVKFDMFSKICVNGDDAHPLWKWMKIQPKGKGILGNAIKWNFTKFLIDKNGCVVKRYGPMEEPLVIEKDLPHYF
Chain of Glutathione peroxidase 1 (Homo sapiens) (P07203 whole entry, looked up): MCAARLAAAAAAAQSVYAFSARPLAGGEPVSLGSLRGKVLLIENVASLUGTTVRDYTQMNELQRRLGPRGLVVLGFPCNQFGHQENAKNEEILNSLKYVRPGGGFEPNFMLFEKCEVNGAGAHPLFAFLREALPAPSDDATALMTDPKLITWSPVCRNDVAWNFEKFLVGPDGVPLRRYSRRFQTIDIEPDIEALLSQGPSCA

CCCCCn1cc(C(=O)Cc2ccccc2OC)c2ccccc21
inactive: Potency [1] | Potency [2] | Potency [3] | Potency [4] | Potency [5] | outcome [6] | Potency [7] | Potency [8] | Potency [9] | max response [10] -10.3% | max response [11] -7.87% | Potency [12] | Potency [13] | Potency [14] | Potency [15] | Potency [16] | Potency [17] | Potency [18] | Potency [19] | Potency [20]

CC(C)C(=O)O[C@H]1[C@@H]2[C@H](C)C(=O)O[C@@H]2C[C@@H](C)[C@@H]2C=CC(=O)[C@]21C
active: Potency [15] 7.94 µM | Potency [16] 10 µM | Potency [19] 10 µM
inactive: Potency [1] | Potency [2] | Potency [3] | Potency [4] | Potency [5] | outcome [6] | Potency [7] | Potency [8] | Potency [9]

C[C@]12CC[C@H](O[C@@H]3O[C@H](CO)[C@@H](O)[C@H](O)[C@H]3O)CC1CC[C@@H]1C2CC[C@]2(C)[C@@H](C3=CC(=O)OC3)CC[C@]12O (stereo not given in full)
inactive: Potency [1] | Potency [2] | Potency [3] | Potency [4] | Potency [5] | outcome [6] inactive [at 25.7 µM] | Potency [7] | Potency [8] | Potency [9] | outcome [11] | Potency [17]
active: Potency [12] 5.62 µM | Potency [14] 10 µM | Potency [15] 7.94 µM | Potency [18] 7.94 µM | Potency [19] 5.01 µM | Potency [20] 3.16 µM

C/C1=C/[C@@H](C)C/C=C/[C@H]2[C@@H]3O[C@]3(C)[C@@H](C)[C@H]3[C@H](Cc4c[nH]c5ccccc45)NC(=O)[C@]32C(=O)/C=C\C(=O)[C@@H]1O
active: Potency [11] 1.59 µM
inactive: Potency [1] | Potency [2] | Potency [3] | Potency [4] | Potency [5] | outcome [6] | Potency [8] | Potency [9] | Potency [12] | Potency [13] | Potency [14] | Potency [15] | Potency [16] | Potency [17] | Potency [18] | Potency [19] | Potency [20]

CN(CC[C@H](N)CC(=O)N[C@H]1C=C[C@@H](n2ccc(N)nc2=O)O[C@@H]1C(=O)O)C(=N)N
inactive: activity change, negative = inhibition [1] 11.2% [at 19.1 µM] | activity change, negative = inhibition [2] 10.8% [at 10.7 µM] | Potency [3] | activity, negative = inhibition [4] -3.97% [at 9.52 µM] | outcome [5] inactive [at 9.73 µM] | outcome [6] inactive [at 11.6 µM] | activity change, negative = thiol reactive [7] -6.62% [at 11.5 µM] | activity, negative = inhibition [8] 0% [at 11.6 µM] | redox activity (% of DA3003) [9] -9.15% [at 11.5 µM] | outcome [10] | activity change, negative = cytotoxicity [12] 6.23% [at 11.6 µM] | activity change, negative = cytotoxicity [13] 4.22% [at 11.6 µM] | activity change, negative = cytotoxicity [14] -2.42% [at 11.6 µM] | activity change, negative = cytotoxicity [15] 1.23% [at 11.6 µM] | activity change, negative = cytotoxicity [16] 12.8% [at 11.6 µM] | activity change, negative = cytotoxicity [17] -7.37% [at 11.6 µM] | activity change, negative = cytotoxicity [18] 5.22% [at 11.6 µM] | activity change, negative = cytotoxicity [19] 2.99% [at 11.6 µM] | activity change, negative = cytotoxicity [20] 1.2% [at 11.6 µM]

COC[C@]12CN(C)C3C4[C@H](OC)[C@H]1C3(C(OC)C[C@H]2O)[C@H]1C[C@@]2(O)[C@H](OC(=O)c3ccccc3)[C@@H]1[C@]4(O)[C@@H](O)[C@@H]2OC (stereo not given in full)
inactive: Potency [1] | Potency [2] | Potency [3] | Potency [4] | Potency [5] | outcome [6] | Potency [7] | Potency [8] | Potency [9] | max response [10] -14.8%

CCOC(=O)C1(CCc2ccccc2)CCN(Cc2ccc(NC(C)=O)cc2)CC1
inactive: Potency [1] | Potency [2] | Potency [3] | Potency [5] | outcome [6] | Potency [7] | Potency [8] | Potency [9] | max response [10] 1.98% | max response [11] -0.351% | Potency [12] | Potency [13] | Potency [14] | Potency [15] | Potency [16] | Potency [17] | Potency [18] | Potency [19] | Potency [20]

Cc1ccccc1C1=CCN(C)CC1
inactive: Potency [1] | Potency [4] | outcome [6] | Potency [7] | Potency [8] | max response [10] -6.61% | Potency [13] | Potency [14] | Potency [15] | Potency [16] | Potency [17] | Potency [18] | Potency [19] | Potency [20]

Cc1cccc(NC(=O)c2ccc(C(F)(F)F)cc2C(=O)O)n1
inactive: Potency [1] | Potency [2] | Potency [4] | outcome [6] | Potency [7] | Potency [8] | Potency [9] | outcome [10] | Potency [13] | Potency [17]

C/C=C(\C)C(=O)O[C@@H]1[C@@H](C)[C@]2(O)C3C=C(C)C(=O)[C@@]3(O)CC(CO)=C[C@H]2C2C(C)(C)[C@@]21OC(=O)C(C)CC (stereo not given in full)
inactive: Potency [1] | Potency [3] | Potency [4] | Potency [5] | outcome [6] | Potency [7] | Potency [8] | Potency [9] | outcome [10] | outcome [11] | Potency [12] | Potency [13] | Potency [15] | Potency [17] | Potency [19] | Potency [20]

CCC1(O)CCC2C3CCC4=CC(=O)CCC4C3CCC21CC (stereo not given)
inactive: Potency [1] | Potency [2] | Potency [3] | Potency [4] | Potency [5] | outcome [6] | Potency [7] | Potency [8] | Potency [9] | outcome [10] | max response [11] 1.71% | Potency [12] | Potency [13] | Potency [14] | Potency [15] | Potency [16] | Potency [17] | Potency [18] | Potency [19] | Potency [20]
